# Laboratory results from PubChem BioAssay (NCI).
# About 83,000 compounds went through this panel and 20% of them were active in at least one assay; those are over-represented in the sample as a whole.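 For each line, cells grew in 96-well plates with the test compound present at a single concentration for 48 hours.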 A number with no mark means an inactive call. Activity calls are given as the source filed them. Rule for the calls: active = growth percent below 10; inactive = the rest.
# How the values were obtained:
# Assay in all cases: NCI-60 one-dose screen, 48 h (100 = growth as untreated, 0 = no growth, -100 = all killed)
# Conditions in all cases: 10 µM unless noted
# RPMI-8226 leukemia = tested on: RPMI-8226 leukemia
# OVCAR-8 ovarian = tested on: OVCAR-8 ovarian
# OVCAR-5 ovarian = tested on: OVCAR-5 ovarian
# OVCAR-4 ovarian = tested on: OVCAR-4 ovarian
# SK-OV-3 ovarian = tested on: SK-OV-3 ovarian
# IGROV1 ovarian = tested on: IGROV1 ovarian
# OVCAR-3 ovarian = tested on: OVCAR-3 ovarian
# HS 578T breast = tested on: HS 578T breast
# NCI/ADR-RES ovarian = tested on: NCI/ADR-RES ovarian
# SR leukemia = tested on: SR leukemia
SMILES,growth (RPMI-8226 leukemia),growth (OVCAR-8 ovarian),growth (OVCAR-5 ovarian),growth (OVCAR-4 ovarian),growth (SK-OV-3 ovarian),growth (IGROV1 ovarian),growth (OVCAR-3 ovarian),growth (HS 578T breast),growth (NCI/ADR-RES ovarian),growth (SR leukemia)
O=CNc1ccc2c(c1)Cc1cc([N+](=O)[O-])ccc1-2,35.6%,41.3%,36.2%,74.5%,12.8%,30.7%,16.1%,40.1%,3.1% (active),
CCOc1cc(/C=C/C(=O)C(C(=O)/C=C/c2ccc(OC(=O)CNc3nc4ccccc4[nH]3)c(OCC)c2)C(=O)CNc2nc3ccccc3[nH]2)ccc1OC(=O)CNc1nc2ccccc2[nH]1,-74.4% (active),9.36% (active),11.5%,26.9%,29.4%,-33.2% (active),-2.21% (active),-4.12% (active),24.3%,
COc1ccc(/C=C2/SC(=Nc3c(C)nn(-c4ccccc4)c3N)NC2=O)cc1,,,76.2%,51.9%,54.2%,27.2%,,31.7%,42%,14.9%
COc1cccc(N2CCN(c3cccc(C)n3)CC2)c1,115%,87.1%,96.5%,116%,107%,-11.8% (active),87.5%,100%,95.5%,
COP(=O)(OC)C(c1ccccc1)(c1ccccc1)c1ccccc1,87.5%,94.6%,101%,93.2%,108%,-9.3% (active),86.7%,94.5%,95.9%,
CN1CCC[C@@H]1CCO[C@](C)(c1ccccc1)c1ccc(Cl)cc1,70.4%,88.1%,73.6%,75.6%,73.9%,63.6%,100%,80.9%,76.5%,
N#Cc1c(-c2ccc(F)cc2)n2c(nc1=O)SC(=O)C2=O,76.8%,98%,110%,100%,115%,108%,123%,104%,94.5%,
CCOC(=O)Nc1ccc2c3c(cccc13)-c1ccccc1-2,,,63.6%,48.5%,62.7%,20.9%,-19.8% (active),16.6%,7.96% (active),13.6%
COc1cccc(/C=C2\Cc3ccccc3C2=O)c1,98.6%,97.2%,111%,101%,101%,99.3%,110%,111%,105%,
Cc1ccc2nc(-c3ccc(N(C)C)c(Br)c3)cn2c1,71%,93.8%,92.6%,115%,94.4%,-8.76% (active),103%,83.2%,78.2%,
CC[C@@H](c1ccc(O)c(O)c1)[C@@H](CC)c1ccc(O)c(O)c1,,,115%,68.1%,122%,98.1%,50.6%,,99.9%,52.6%
N#Cc1c(NC(=O)c2ccco2)[n+]([O-])c2cc(Cl)c(Cl)cc2[n+]1[O-],92.2%,100%,87.4%,100%,118%,-12.2% (active),109%,84.4%,88.7%,
O=C1/C(=C/c2cccc(Cl)c2)CCc2ccccc21,22.3%,91.1%,111%,100%,114%,94%,104%,110%,100%,
CCSc1nc(-c2ccc(F)cc2)c(C#N)c(=O)[nH]1,105%,107%,95.9%,103%,111%,107%,122%,117%,103%,
O=C(/C=C/c1cccc(O)c1)c1cccc(-n2cc(-c3ccccc3)[nH]c2=O)c1,-45.4% (active),9.12% (active),-9.18% (active),20.2%,106%,-30.5% (active),-28% (active),46%,3.96% (active),
CC1(C)CC2(C)CC(=O)C1C(C(=O)O)C2C(=O)O (stereo unspecified),106%,102%,98.3%,109%,101%,109%,105%,102%,113%,
CC(C)Cn1cnc2c(NCn3nc(-c4cc(Cl)cc(Cl)c4Cl)n(/N=C/c4ccc(Cl)cc4)c3=S)nc3ccccc3c21,44.3%,72.4%,92.1%,71.1%,110%,4.11% (active),98%,94%,56.3%,
CC1C(C)N(C(=O)CCl)c2ccccc2N1C(=O)CCl (stereo unspecified),,,-77.5% (active),-27.2% (active),-20.4% (active),-54.6% (active),-91.1% (active),-28.3% (active),-7.93% (active),-29.6% (active)
CCOC(=O)C1C(=O)NC(C(=O)OCC)(C(=O)OCC)C1CC (stereo unspecified),,,105%,110%,112%,124%,125%,129%,113%,107%
CCCCCc1c(C)[nH]c(/C=C2\N=C(c3ccc[nH]3)C=C2Oc2ccc(Cl)cc2)c1C,-32.8% [100 µM] (active),-21.5% [100 µM] (active),-3.17% [100 µM] (active),12.6% [100 µM],1.44% [100 µM] (active),13.3% [100 µM],-96.2% [100 µM] (active),3.26% [100 µM] (active),5.31% [100 µM] (active),
ICCC(c1ccccc1)(c1ccccc1)c1ccccc1,20%,70.8%,82.6%,50.8%,74.6%,61.7%,58.1%,48.3%,74.6%,
COc1ccc([N+](=O)[O-])c(S(=O)(=O)c2ccc(Cl)cc2)n1,34.9%,71.7%,77.1%,68.7%,97.2%,97.1%,,97.9%,81.3%,
NC(=O)NS(=O)(=O)c1ccc(N2N=C(C(F)(F)F)CC2c2cc(C(F)(F)F)cc(C(F)(F)F)c2)cc1 (stereo unspecified),2.36% (active),79.8%,85.7%,69.7%,93%,,69.7%,66.5%,,
COc1ccc(/C=C2\CCc3ccccc3C2=O)cc1,82.1%,90%,109%,89.6%,102%,81.8%,89.6%,97.3%,60.5%,
CCOC(=O)N1CCC(N=C2CSc3nnc(-c4cc(C(F)(F)F)cc(C(F)(F)F)c4)n3N2)CC1,29%,22.2%,25.6%,25.1%,41.4%,44.1%,28.5%,21.5%,14.1%,
O=C1/C(=C/c2ccc(F)cc2)Cc2ccccc21,98%,101%,92.6%,87.7%,110%,105%,,109%,107%,
CCOC(=O)C1=CCC(n2cc(C)c(=O)[nH]c2=O)O1 (stereo unspecified),106%,97.9%,113%,105%,109%,86.3%,,104%,101%,
